Reference: PubChem BioAssay AID2587 (National Center for Advancing Translational Sciences (NCATS), 2010)
Activity calls are given as the source filed them. Calls follow the shape of the dose curve; as a rule, active = well fitted curve in the direction sought with a large enough effect; inactive = no such curve, though single readings can be large or run the other way.

Target: Lysosomal acid glucosylceramidase (Homo sapiens) (UniProt P04062)
Test: qHTS Assay for Inhibitors and Activators of N370S glucocerebrosidase as a Potential Chaperone Treatment of Gaucher Disease: Chaperone Activity in Gauche Fibroblasts After Multi-day Incubation with Compound
Conditions: GC immunofluorescence, 5 days
Excerpt: NIH Chemical Genomics Center [NCGC] NIH Molecular Libraries Probe Production Centers Network [MLPCN] MLPCN Grant: MH086442-01 Assay Submitter (PI): Wei Zheng Glucocerebrosidase (GC) catalyzes the hydrolysis of beta-glucocerebroside to glucose and ceramide in lysosomes. Mutations in the glucocerebrosidase gene result in Gaucher disease, an autosomal recessive lysosomal storage disorder. Many of the mutations encountered in patients with Gaucher disease are missense alterations that may cause misfolding, decreased stability and/or mistrafficking of this lysosomal protein. […] These inhibitors include iminosugar analogs and three non-iminosugar inhibitors identified from a previous HTS of 62,000 compounds with the wild type recombinant enzyme. However, the enhancement of enzyme activity by the chaperone action of an enzyme inhibitor must be balanced against the direct inhibition of the enzyme. An enzyme activator could also function as a chaperone by binding to the enzyme and helping to correct its misfolding and mistrafficking. […] This assay attempts to quantitate translocated glucocerebrosidase protein in patient-derived fibroblasts following extended compound incubation. […]
NCGC Assay Protocol Summary: 1. […] Visualized using a fluorescence microscope and the intensity of fluorescence in the selected areas were calculated. […]

Sequence of Lysosomal acid glucosylceramidase (Homo sapiens) (P04062 whole entry N409S): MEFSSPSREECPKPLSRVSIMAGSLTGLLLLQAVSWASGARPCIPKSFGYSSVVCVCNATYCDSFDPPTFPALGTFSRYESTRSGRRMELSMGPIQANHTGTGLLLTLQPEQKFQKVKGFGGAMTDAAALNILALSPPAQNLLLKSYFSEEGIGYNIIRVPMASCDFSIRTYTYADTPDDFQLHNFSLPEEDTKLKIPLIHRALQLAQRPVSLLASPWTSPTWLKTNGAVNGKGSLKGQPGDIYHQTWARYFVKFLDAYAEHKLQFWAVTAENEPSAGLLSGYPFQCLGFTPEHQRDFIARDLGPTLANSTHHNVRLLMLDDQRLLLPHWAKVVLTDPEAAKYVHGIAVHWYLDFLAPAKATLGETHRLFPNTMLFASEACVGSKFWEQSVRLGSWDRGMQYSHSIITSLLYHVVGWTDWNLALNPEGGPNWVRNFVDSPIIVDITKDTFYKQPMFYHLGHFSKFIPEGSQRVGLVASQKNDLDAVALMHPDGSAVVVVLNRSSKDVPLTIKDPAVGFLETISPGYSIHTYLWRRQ

Compound	Potency
O=S(=O)(c1ccc2ccccc2c1)N1CCN(c2nc(-c3cccs3)nc3ccccc23)CC1	501 nM (active)
S=C(NCCCc1cnc[nH]1)NCCCN(Cc1ccc(Cl)c(Cl)c1)c1ccc(Br)cn1	316 nM (active)
